Reference: PubChem BioAssay (NCATS)
Inconclusive results are not listed. Calls of active or inactive are those of the source. Unless noted, the call rests on the fitted dose curve; in most records, active means well fitted curve in the direction sought with a large enough effect; inconclusive means small, poorly fitted or top-dose-only effect, or another doubt; inactive means no such curve, though single readings can be large; an effect the other way counts as inactive or inconclusive.

Columns and labels:
[1] = Cell Viability - Jurkat (AID 426;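 active means dose-dependent loss of cell ATP signal giving a full or clear fitted curve, ranked by lower potency value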;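 further: potency means the concentration at half of the fitted maximal effect; cells exposed to compound for 40 hours at 37 °C before ATP read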); details: qHTS
Summary of the method: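 Jurkat (Clone E6-1) cells, 5000/well in complete medium, exposed to compounds for 40 hr at 37C; intracellular ATP measured by CellTiter-Glo luminescence after 20 min at room temperature. AC50 from Hill fits.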

[2] = Cell Viability - Hek293 (AID 427;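 active means compounds whose dose-response curve shows a full or clear partial loss of cell viability, called from curve shape rather than a numeric limit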;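 further: potency means the concentration at half of the fitted maximal effect; cells exposed to compound for 40 hours at 37 °C before reading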); details: qHTS
Summary of the method: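 AC50 values derive from Hill-modelled concentration-response of ATP-based luminescence, normalized between DMSO-only and 100 uM tamoxifen controls. Cells were exposed in complete culture medium for 40 hr at 37 °C before detection.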

[3] = Cell Viability - SK-N-SH (AID 435; calls by dose curve;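 further: potency means the concentration at half of the fitted maximal effect; compound exposure lasted 40 h at 37 °C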); details: SK-N-SH neuroblastoma cell viability qHTS
Summary of the method: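 Cells seeded at 1500 per well and incubated 5 hr at 37 °C. Compound added, then 40 hr at 37 °C. CellTiter-Glo added, 20 min at room temperature, luminescence read.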

[4] = molecular target: Cytochrome P450 3A4 (Homo sapiens) (UniProt P08684); test: qHTS Assay for Inhibitors and Substrates of Cytochrome P450 3A4 (AID 884); details: recombinant CYP3A4, Luciferin-PPXE luminescence; series mostly up to 57.1 µM; further: nearly all actives have a fitted effect of over 50% in size; further: potency means the concentration at half of the fitted maximal effect
Sequence of Cytochrome P450 3A4 (Homo sapiens) (P08684 whole entry, looked up): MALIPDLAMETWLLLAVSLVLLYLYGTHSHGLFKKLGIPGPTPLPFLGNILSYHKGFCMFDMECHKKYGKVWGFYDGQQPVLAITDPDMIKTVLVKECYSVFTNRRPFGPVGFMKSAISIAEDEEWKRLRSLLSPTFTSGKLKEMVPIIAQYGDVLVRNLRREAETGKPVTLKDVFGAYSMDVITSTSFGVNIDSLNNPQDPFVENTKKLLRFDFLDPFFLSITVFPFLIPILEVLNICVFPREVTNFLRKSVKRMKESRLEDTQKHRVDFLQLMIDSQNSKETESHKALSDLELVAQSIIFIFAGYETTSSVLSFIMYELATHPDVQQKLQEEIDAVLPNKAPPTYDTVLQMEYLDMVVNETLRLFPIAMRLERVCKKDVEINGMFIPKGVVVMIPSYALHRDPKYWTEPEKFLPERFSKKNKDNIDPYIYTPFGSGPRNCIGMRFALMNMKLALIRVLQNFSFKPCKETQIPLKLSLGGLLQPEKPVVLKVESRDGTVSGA
Summary of the method: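 20 nM human CYP3A4 with 25 uM Luciferin-PPXE (at KM) in 200 mM KPO4, preincubated 10 min with compound; NADPH regeneration started a 60 min RT reaction. Luciferin detected by luminescence, normalized to 57 uM ketoconazole as full inhibition.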

[5] = MultiTox-Fluor Cytotoxicity Assay - LYMP1-002 - Dead Cells (AID 960); details: LYMP1-002 lymphoblastoid cells, dead-cell protease fluorescence; series mostly up to 46.1 µM; further: nearly all actives have a fitted effect of over 60% in size; further: potency means the concentration at half of the fitted maximal effect
Summary of the method: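 Human lymphoblastoid LYMP1-002 cells, 2500/well, treated 16 h at 37 C; dead-cell protease cleavage of bis-AAF-R110 read by fluorescence (485/520); normalized to DMSO and 15 uM tetraoctylammonium bromide; AC50 from Hill fit.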

[6] = Cell Viability - LYMP2-015 (AID 971); details: LYMP2-015 lymphoblastoid cell viability; series mostly up to 92.2 µM; further: nearly all actives have a fitted effect of over 55% in size; further: potency means the concentration at half of the fitted maximal effect
Summary of the method: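 LYMP2-015 human lymphoblastoid cells (2500/well) in complete medium, compound-treated 24 h at 37 C; viability read as cellular ATP by CellTiter-Glo luminescence after 30 min at room temperature. AC50 from Hill-equation fits of qHTS concentration-response data.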

[7] = Cell Viability - LYMP2-010 (AID 981); details: LYMP2-010 lymphoblastoid cell viability, qHTS; series mostly up to 92.2 µM;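 further: cells exposed to compound for 24 hours at 37 °C; nearly all actives have a fitted effect of over 55% in size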; further: potency means the concentration at half of the fitted maximal effect
Summary of the method: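 Human lymphoblastoid LYMP2-010 cells (2500/well) treated 24 h at 37 C in complete medium; viability read as intracellular ATP by CellTiter-Glo luminescence. AC50 from Hill fits of concentration-response data; tetraoctylammonium bromide positive control.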

[8] = molecular target: Glucocorticoid receptor (Homo sapiens) (UniProt P04150); test: qHTS assay for small molecule agonists of glucocorticoid receptor signaling (AID 588532; active means well fitted curve in the direction sought with a large enough effect in the signal ratio, with a control signal flat; the % refers to the signal ratio;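 further: 100% = dexamethasone at 0.1 µM and 0% = DMSO only wells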); details: HeLa MMTV-bla, beta-lactamase ratio, agonist, 18 h; stronger effect = higher value; percent of dexamethasone control, DMSO zero
Sequence of Glucocorticoid receptor (Homo sapiens) (P04150 whole entry, looked up): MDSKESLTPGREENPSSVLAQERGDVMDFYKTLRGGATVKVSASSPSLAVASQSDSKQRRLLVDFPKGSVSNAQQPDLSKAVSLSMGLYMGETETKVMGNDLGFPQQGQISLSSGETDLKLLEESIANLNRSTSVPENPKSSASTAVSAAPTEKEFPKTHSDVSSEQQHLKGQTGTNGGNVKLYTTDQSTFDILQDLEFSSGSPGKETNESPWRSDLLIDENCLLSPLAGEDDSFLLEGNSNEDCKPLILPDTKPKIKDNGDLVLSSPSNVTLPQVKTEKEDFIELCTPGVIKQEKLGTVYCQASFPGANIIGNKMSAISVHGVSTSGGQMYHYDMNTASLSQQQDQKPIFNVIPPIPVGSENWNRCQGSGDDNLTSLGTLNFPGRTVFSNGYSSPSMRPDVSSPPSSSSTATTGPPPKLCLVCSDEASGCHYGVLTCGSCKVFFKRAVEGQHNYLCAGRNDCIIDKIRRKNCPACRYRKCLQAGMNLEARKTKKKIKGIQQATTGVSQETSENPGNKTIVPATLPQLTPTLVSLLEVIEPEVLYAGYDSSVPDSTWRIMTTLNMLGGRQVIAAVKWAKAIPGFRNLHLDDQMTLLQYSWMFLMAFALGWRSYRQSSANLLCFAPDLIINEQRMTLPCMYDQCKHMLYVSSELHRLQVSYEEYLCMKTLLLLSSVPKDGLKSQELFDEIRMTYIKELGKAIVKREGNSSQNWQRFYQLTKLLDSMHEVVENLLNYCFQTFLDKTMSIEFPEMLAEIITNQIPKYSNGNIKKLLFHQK
Summary of the method: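 Stimulation of a glucocorticoid response element-driven beta-lactamase gene was measured in HeLa cells. Responses were scaled between DMSO basal and 0.1 uM dexamethasone, then fitted for half-maximal stimulation.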

[9] = qHTS assay for small molecule agonists of retinoid X receptor alpha signaling (AID 588544); details: HEK293T RXRa-UAS-bla, beta-lactamase reporter, 18 h; 530 nm emission
[10] = molecular target: Thyroid hormone receptor beta (Homo sapiens) (UniProt P10828); test: qHTS assay for small molecule agonists of thyroid hormone receptor beta signaling (AID 588545; calls by dose curve); details: TR-UAS-bla GripTite HEK 293, beta-lactamase ratio, agonist mode, 18 h; series mostly up to 76.7 µM
Sequence of Thyroid hormone receptor beta (Homo sapiens) (P10828 whole entry, looked up): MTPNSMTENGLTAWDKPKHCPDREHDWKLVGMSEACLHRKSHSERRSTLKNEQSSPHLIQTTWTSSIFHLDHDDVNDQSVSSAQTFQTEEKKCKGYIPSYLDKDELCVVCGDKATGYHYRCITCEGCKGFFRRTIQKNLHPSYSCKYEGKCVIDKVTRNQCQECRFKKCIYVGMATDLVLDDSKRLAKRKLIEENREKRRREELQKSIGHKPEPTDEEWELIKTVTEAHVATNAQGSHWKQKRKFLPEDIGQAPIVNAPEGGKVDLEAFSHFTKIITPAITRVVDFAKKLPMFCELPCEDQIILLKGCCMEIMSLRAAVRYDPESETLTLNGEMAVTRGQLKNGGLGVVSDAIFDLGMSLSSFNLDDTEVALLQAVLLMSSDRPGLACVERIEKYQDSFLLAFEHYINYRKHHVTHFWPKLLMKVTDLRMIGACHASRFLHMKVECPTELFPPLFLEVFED
Summary of the method: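 HEK 293 TR-UAS-bla; agonist mode; 18 hrs, 37 C; CCF4, ex 405/em 460 and 530 nm; norm. T3 10 nM = 100%, DMSO = 0%; Hill fit → EC50, efficacy.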

[11] = molecular target: Voltage-gated inwardly rectifying potassium channel KCNH2 (Homo sapiens) (UniProt Q12809); test: qHTS Assay for Small Molecule Inhibitors of the Human hERG Channel Activity (AID 588834); details: U2OS BacMam hERG, FluxOR thallium flux fluorescence; series mostly up to 92.2 µM;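 further: top concentration of the series differs between compounds; on the % scale 0 is the no-effect control and ±100 the full control effect; lower thallium flux fluorescence means stronger hERG block; nearly all actives have a fitted effect of over 50% in size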
Sequence of Voltage-gated inwardly rectifying potassium channel KCNH2 (Homo sapiens) (Q12809 whole entry, looked up): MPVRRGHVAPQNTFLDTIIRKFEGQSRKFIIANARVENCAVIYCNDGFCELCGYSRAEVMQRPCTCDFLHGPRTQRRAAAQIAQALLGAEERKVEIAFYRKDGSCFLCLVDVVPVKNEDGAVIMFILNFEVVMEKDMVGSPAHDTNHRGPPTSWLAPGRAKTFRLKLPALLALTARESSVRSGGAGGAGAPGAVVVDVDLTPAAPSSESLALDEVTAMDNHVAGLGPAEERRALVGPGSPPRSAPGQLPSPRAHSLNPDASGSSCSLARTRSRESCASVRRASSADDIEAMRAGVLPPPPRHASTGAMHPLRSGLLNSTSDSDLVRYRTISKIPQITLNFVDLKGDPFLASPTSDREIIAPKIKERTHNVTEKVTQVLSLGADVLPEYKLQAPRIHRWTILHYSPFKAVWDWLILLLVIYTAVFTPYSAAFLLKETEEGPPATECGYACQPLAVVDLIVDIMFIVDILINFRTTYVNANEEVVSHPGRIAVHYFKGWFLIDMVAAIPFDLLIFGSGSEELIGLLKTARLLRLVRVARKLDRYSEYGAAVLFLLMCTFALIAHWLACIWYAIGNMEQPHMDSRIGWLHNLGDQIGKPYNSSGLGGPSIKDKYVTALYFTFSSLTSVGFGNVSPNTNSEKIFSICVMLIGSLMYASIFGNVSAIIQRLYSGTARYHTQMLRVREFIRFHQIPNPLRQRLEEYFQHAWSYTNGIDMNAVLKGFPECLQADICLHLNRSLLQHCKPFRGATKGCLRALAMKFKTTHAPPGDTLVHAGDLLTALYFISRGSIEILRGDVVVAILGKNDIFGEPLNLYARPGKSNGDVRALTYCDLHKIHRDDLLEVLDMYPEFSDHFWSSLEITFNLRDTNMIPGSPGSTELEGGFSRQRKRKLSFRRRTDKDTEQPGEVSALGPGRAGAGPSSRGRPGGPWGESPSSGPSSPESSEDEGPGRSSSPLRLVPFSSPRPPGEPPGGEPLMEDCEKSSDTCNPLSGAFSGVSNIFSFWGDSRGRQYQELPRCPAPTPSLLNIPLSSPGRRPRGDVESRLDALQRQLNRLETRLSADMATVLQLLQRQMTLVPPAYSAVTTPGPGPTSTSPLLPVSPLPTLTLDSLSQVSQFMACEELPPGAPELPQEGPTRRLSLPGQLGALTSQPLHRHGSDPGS
Summary of the method: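 Measured: FluxOR fluorescence after thallium stimulation in U2OS cells transduced with hERG by baculovirus. Compounds pre-incubated around 10 min; medium Opti-MEM with 2% FCS. AC50 from Hill equation.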

[12] = qHTS assay for small molecule activators of the p53 signaling pathway (AID 651743; active means well fitted activation curve with a large enough effect in the signal ratio, not every such curve was filed as active; the % refers to the signal ratio; further: % of control where 0% means no effect); details: HCT-116 p53RE-bla, beta-lactamase FRET ratio, 16 h; activation: stronger effect = higher value
Summary of the method: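 Cell-based beta-lactamase reporter (p53 response elements, HCT-116 background). After a 5-hour preincubation, cells received compound for 16 hours at 37 C; substrate development ran 2 hours at room temperature.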

[13] = qHTS assay for small molecule activators of the nuclear factor-kappa B (NF-kB) signaling pathway (AID 651749; active means well fitted activation curve with a large enough effect in the signal ratio; the % refers to the signal ratio; further: % of control where 0% means no effect); details: NF-kB-bla ME-180 cells, beta-lactamase FRET ratio, 16 h; stronger effect = higher value
Summary of the method: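 Screening used 2,000 ME-180 reporter cells per well exposed to pinned compound (23 nL) or DMSO; after 16 hr at 37C, beta-lactamase expression under NF-kB control was assessed through FRET.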

[14] = qHTS assay for small molecule disruptors of the mitochondrial membrane potential - 1 hr assay (AID 651754; calls by dose curve; further: on the % scale 0 is the no-effect control and ±100 the full control effect; nearly all actives have a fitted effect of over 35% in size); details: series mostly up to 92.2 µM
Summary of the method: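 HepG2 cells, attached overnight, were exposed to compound for 1 hr at 37C, then stained 30 min with a potentiometric dye. Ratio of red aggregate (590nm) to green monomer (535nm) fluorescence reports membrane potential; collapse shifts signal toward green.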

[15] = molecular target: Nuclear receptor ROR-gamma (Homo sapiens) (UniProt P51449); test: qHTS assay for small molecule antagonists of the retinoid-related orphan receptor gamma (ROR-gamma) signaling pathway (AID 651802); details: ROR-gamma antagonist cell reporter assay; series mostly up to 92.2 µM;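 further: luciferase reporter luminescence driven by ROR response element; on the % scale 0 is the no-effect control and ±100 the full control effect; nearly all actives have a fitted effect of over 60% in size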
Sequence of Nuclear receptor ROR-gamma (Homo sapiens) (P51449 whole entry, looked up): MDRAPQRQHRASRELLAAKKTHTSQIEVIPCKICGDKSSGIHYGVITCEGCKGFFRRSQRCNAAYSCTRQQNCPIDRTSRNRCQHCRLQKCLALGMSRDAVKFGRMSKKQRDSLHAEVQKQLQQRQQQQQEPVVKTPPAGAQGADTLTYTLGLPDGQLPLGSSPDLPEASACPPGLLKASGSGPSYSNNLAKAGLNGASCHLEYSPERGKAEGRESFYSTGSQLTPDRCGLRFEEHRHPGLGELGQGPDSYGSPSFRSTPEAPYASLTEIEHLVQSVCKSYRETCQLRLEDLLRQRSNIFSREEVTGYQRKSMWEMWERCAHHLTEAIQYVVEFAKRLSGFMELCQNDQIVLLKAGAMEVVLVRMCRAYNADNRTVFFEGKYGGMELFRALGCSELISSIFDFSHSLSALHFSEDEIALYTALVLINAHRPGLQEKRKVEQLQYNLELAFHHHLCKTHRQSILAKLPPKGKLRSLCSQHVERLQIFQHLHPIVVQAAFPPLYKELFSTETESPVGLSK
Summary of the method: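 CHO cells with TET-inducible ROR-gamma and RORE-luciferase reporter, dosed then doxycycline-induced. After 16 h at 37C, One-Glo luminescence read; decreased signal indicates antagonism.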

[16] = qHTS assay for small molecule agonists of the antioxidant response element (ARE) signaling pathway measured by Nrf2-dependant transcriptional activity (AID 720636; active means well fitted curve in the direction sought with a large enough effect in the repeat runs; an effect the other way counts as inactive or inconclusive;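 further: HepG2 cells with an ARE-driven luciferase reporter; % of control where 0% means no effect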); details: ARE-luc HepG2, Nrf2 luciferase reporter, 16 h; series mostly up to 92.4 µM
Summary of the method: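 Cells: ARE-luc HepG2 with Nrf2-responsive luciferase. Medium contained 1% dialyzed FBS. Compound exposure lasted 16 hr at 37 C and 5% CO2, followed by ONE-Glo luciferase detection.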

[17] = qHTS assay for small molecule antagonists of the retinoid-related orphan receptor gamma (ROR-gamma) signaling pathway - cell viability counter screen (AID 720652; active means well fitted curve in the direction sought with a large enough effect in the repeat runs; an effect the other way counts as inactive or inconclusive;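 further: compound exposure lasted 16 hr before ATP read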; further: potency means the concentration at half of the fitted maximal effect); details: RORgamma reporter cell line viability counter screen; series mostly up to 92.2 µM
Summary of the method: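 CHO cells carrying TET-inducible ROR and RORE-luciferase reporter, plated 5 hr, then dosed with compound plus doxycycline. After 16 hr at 37 C, viability read as intracellular ATP by CellTiter-Glo luminescence.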

[18] = qHTS assay for small molecule activators of the human pregnane X receptor (PXR) signaling pathway (AID 720659; call rule not given here; further: 0% is about no effect); details: DPX-2 HepG2 CYP3A4-luciferase, 24 h; series mostly up to 92.3 µM
[19] = Cell Viability - SH-SY5Y (AID 544); details: SH-SY5Y neuroblastoma cell viability; viability change, negative = cytotoxic: at 92.2 µM (top of the series); further: nearly all actives have a fitted effect of over 55% in size; further: potency means the concentration at half of the fitted maximal effect;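 on viability change, negative = cytotoxic: 0% = DMSO alone and -100% = 100 µM tamoxifen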
Summary of the method: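 SH-SY5Y human neuroblastoma cells (1500/well) incubated 5 h, then compound-treated 40 h at 37 °C in complete medium. Viability read as intracellular ATP by CellTiter-Glo luminescence after 20 min; AC50 from Hill-equation fits of qHTS concentration-response.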

[20] = molecular target: Vitamin D3 receptor (Homo sapiens) (UniProt P11473); test: qHTS assay for small molecule agonists of vitamin D receptor signaling (AID 588543; calls by dose curve;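 further: 0% = DMSO basal and 100% = reference agonist control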); details: HEK293T VDR-UAS-bla, beta-lactamase ratio, 16 h; series mostly up to 76.8 µM
Sequence of Vitamin D3 receptor (Homo sapiens) (P11473 whole entry, looked up): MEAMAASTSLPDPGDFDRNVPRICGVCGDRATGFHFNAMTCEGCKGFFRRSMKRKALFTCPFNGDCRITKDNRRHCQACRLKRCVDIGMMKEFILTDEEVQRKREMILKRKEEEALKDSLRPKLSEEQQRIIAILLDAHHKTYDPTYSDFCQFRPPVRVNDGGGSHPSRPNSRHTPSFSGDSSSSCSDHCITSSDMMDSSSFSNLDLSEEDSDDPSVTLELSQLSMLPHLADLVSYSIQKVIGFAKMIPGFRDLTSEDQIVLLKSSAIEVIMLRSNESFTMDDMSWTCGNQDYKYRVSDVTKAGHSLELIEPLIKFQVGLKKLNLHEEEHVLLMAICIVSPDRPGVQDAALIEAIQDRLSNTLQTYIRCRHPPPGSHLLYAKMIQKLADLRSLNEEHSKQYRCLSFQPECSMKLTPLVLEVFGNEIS
Summary of the method: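 qHTS in agonist mode: compound titrations stimulate a VDR-driven β-lactamase reporter in HEK293T cells over 16 h at 37 °C. Response normalized to 50 nM 1α,25-dihydroxyvitamin D3 = 100%, DMSO = 0%; Hill fitting gives EC50 and maximal response.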

C[Si](C)(C)Cl
inactive: Potency [1] > 92 µM | Potency [2] > 92 µM | Potency [3] > 92 µM | Potency [4] | Potency [5] | Potency [6] | Potency [7] | activation [8] 10.5% | Potency [10] | Potency [11] | activation [12] -2.87% | activation [13] 1.18% | Potency [14] | Potency [15] | Potency [16] | Potency [17] | outcome [18]
8.09%: max response [9]

CC1=C(/C=C/C(C)=C/C=C/C(C)=C/C=O)C(C)(C)CCC1
inactive: Potency [20] | Potency [10] | activation [13] -2.37% | Potency [14]
active: Potency [1] 21.5 µM | Potency [2] 53.9 µM | Potency [3] 42.3 µM | Potency [19] 25.1 µM | Potency [5] 31.6 µM | Potency [6] 39.8 µM | Potency [7] 31.6 µM

CCCCCCCCOc1ccc(C(=O)O)cc1
inactive: Potency [1] > 92 µM | Potency [2] > 92 µM | Potency [3] > 92 µM | Potency [19] | Potency [4] | Potency [5] | Potency [6] | Potency [7] | activation [8] -4.25% | Potency [20] | Potency [10] | Potency [11] | activation [12] 4.64% | activation [13] -0.0346% | Potency [14] | Potency [15] | Potency [16] | Potency [17] | outcome [18]
-15.5%: max response [9]

O=C(Cl)c1ccc([N+](=O)[O-])cc1
inactive: Potency [1] > 92 µM | Potency [2] > 92 µM | Potency [4] | Potency [5] | Potency [6] | Potency [7] | activation [8] -2.19% | Potency [10] | Potency [11] | activation [13] -1.16% | Potency [14] | Potency [15] | Potency [16] | Potency [17] | outcome [18]
-12.7%: max response [9]

C/C=C/C=C/C=O
-9.87%: max response [9]
active: Potency [1] 29.4 µM | Potency [19] 31.6 µM | Potency [6] 39.8 µM | Potency [7] 31.6 µM | Potency [17] 29.8 µM
inactive: Potency [4] | Potency [5] | activation [8] -0.282% | Potency [20] | Potency [10] | Potency [11] | activation [13] -1.3% | Potency [14] | Potency [16] | outcome [18]

Cc1cc(=O)oc2cc(O)cc(O)c12
inactive: Potency [1] > 92 µM | Potency [2] > 92 µM | Potency [3] > 92 µM | Potency [19] | Potency [5] | Potency [6] | Potency [7] | activation [8] 9.06% | Potency [10] | Potency [11] | activation [12] 10.2% | Potency [15] | Potency [16] | Potency [17] | outcome [18]
active: Potency [4] 6.31 µM
